Source: PubChem BioAssay (EPA / NIEHS)
Records with an inconclusive call do not appear. The source made the active and inactive calls. Rule for the calls, unless noted: active = hit-call score of the fitted dose curve at least 0.9, where 1 is the maximum; inconclusive = response in the unintended direction; inactive = score below 0.9.

Molecular target: human Peroxisome Proliferator-activated Receptor delta (PPARd), PPARD (gene 5467) (UniProt Q03181)
Experiment: ATG_PPARd_TRANS: Attagene TRANS-FACTORIAL HepG2 Assay for human Peroxisome Proliferator-activated Receptor delta (PPARd) (AID 2283002)
Details: not given
Method in brief: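 Multiplexed trans-activation format: HepG2 liver cells expressing exogenous NR-Gal4 chimeras and GAL4-UAS reporters were exposed for 24 h. Reporter mRNA was detected by RT-PCR with capillary electrophoresis fluorescence; activity fitted as gain of signal relative to DMSO.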

Chain of human Peroxisome Proliferator-activated Receptor delta (PPARd), PPARD (gene 5467) (Q03181 whole entry, looked up): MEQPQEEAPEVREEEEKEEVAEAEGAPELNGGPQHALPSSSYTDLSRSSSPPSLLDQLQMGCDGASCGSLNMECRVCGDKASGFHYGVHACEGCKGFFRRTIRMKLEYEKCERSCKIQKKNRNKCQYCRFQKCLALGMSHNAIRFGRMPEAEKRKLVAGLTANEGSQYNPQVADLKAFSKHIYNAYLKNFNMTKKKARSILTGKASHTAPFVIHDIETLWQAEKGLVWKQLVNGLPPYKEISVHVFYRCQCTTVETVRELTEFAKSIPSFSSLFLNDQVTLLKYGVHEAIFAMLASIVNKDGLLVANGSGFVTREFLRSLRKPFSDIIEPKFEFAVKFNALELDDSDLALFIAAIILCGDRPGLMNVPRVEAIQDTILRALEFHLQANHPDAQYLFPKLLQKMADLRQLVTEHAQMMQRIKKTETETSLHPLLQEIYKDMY

Compound	outcome	AC50
O=C(O)c1cc(I)cc(I)c1I	inactive	–
C=CCCl	inactive	–
COCCl	inactive	–
COc1ccc(N)cc1	inactive	–
CC1(C)[C@H](/C=C2\CCSC2=O)[C@@H]1C(=O)OCc1coc(Cc2ccccc2)c1	inactive	–
Nc1cccnc1	inactive	–
N#CCC#N	inactive	–
C=CCN=C=S	inactive	–
Brc1ccc(Br)cc1	inactive	–
C[CH2][Hg][S]c1ccccc1C(=O)O	inactive	–
O=S(=O)(F)C(F)(F)C(F)(F)C(F)(F)C(F)(F)F	inactive	–
CCOC(=O)OC1=C(c2cc(C)ccc2C)C(=O)NC12CCC(OC)CC2 (stereo unspecified)	inactive	–
O=C(CCl)Nc1ccccc1	inactive	–
C[C@H]1C(=O)O[C@@H]2CCN3CC=C(COC(=O)[C@](C)(O)[C@]1(C)O)[C@H]23	inactive	–
COC(=O)c1cc(Oc2ccc(Cl)cc2Cl)ccc1[N+](=O)[O-]	inactive	–
Clc1cc(C(Cl)(Cl)Cl)cnc1Cl	inactive	–
N#Cc1ccccc1Cl	inactive	–
C#CCO	inactive	–

Compound	outcome	AC50
C=CC(=O)OCC(COC(=O)C=C)(COC(=O)C=C)COC(=O)C=C	inactive	–
CCCCOC(C)=O	inactive	–
N#Cc1ccncc1	inactive	–
OC[P+](CO)(CO)CO	inactive	–
c1csc(-c2ccc(-c3cccs3)s2)c1	inactive	–
OC(Cc1ccccc1Cl)(Cn1cncn1)C1(Cl)CC1 (stereo unspecified)	inactive	–
C=CC(=O)[O][Sn]([CH2]CCC)([CH2]CCC)[CH2]CCC	inactive	–
CN(C)c1ccc(N=O)cc1	inactive	–
CCCCCCCCCCCCCCC(Br)C(=O)O (stereo unspecified)	–	7.74 µM (active)
O=S1(=O)OC(c2cc(Br)c(O)c(Br)c2)(c2cc(Br)c(O)c(Br)c2)c2ccccc21	inactive	–
Brc1c(Br)c(Br)c(Oc2c(Br)c(Br)c(Br)c(Br)c2Br)c(Br)c1Br	inactive	–
COP(=S)(OC)Oc1cc(Cl)c(I)cc1Cl	inactive	–
O=C1c2ccccc2C(=O)C1C(=O)C(c1ccccc1)c1ccc(Cl)cc1 (stereo unspecified)	inactive	–
c1cc[c]([Sb]([c]2ccccc2)[c]2ccccc2)cc1	inactive	–
COc1ccc([N+](=O)[O-])cc1O	inactive	–
O=C(Nc1ccc(Br)cc1)c1cc(Br)cc(Br)c1O	inactive	–
CCCCCCCCCCCCN(C)C	inactive	–

Read-out: Intercellular Adhesion Molecule 1 (ICAM1), ICAM1 (gene 3383)
Experiment: BSK_3C_ICAM1: BioMAP Diversity Plus: 3C Assay for Intercellular Adhesion Molecule 1 (ICAM1) Biomarker Activity (AID 2283003; active = hit-call score of the fitted dose curve at least 0.9, where 1 is the maximum; inactive = score below 0.9)
Details: primary human endothelial cells (HUVEC); actives raise or lower the signal
Method in brief: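 Human vascular endothelial primary cells, 3C conditions, 24 h treatment. ICAM-1 by ELISA.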

Compound	outcome	AC50
CCOP(=O)(OCC)SCCSCC	inactive	–
N#CCCC(Br)(C#N)CBr (stereo unspecified)	–	11 µM (active)
OC(Cc1ccccc1Cl)(Cn1cncn1)C1(Cl)CC1 (stereo unspecified)	inactive	–
O=C1C=CC(=O)c2ccccc21	–	5.9 µM (active)
Cc1ccccc1OP(=O)(Oc1ccccc1)Oc1ccccc1	inactive	–
CCCCCCCCCCCCN(C)C	inactive	–
